Measurements taken from PubChem BioAssay AID1159580 (chemical genetic matrix, 2015).
The whole screen tested about 5,500 compounds, of which about 2,000 (36%) were called active. Another 18% or so got no clear call; they are omitted. The list shows a part of the results. Values without a mark were called inactive. Cut-off read from the data, not from the text of the source: active = normalized growth mostly below about 0.91 (no sharp cut-off); inconclusive = no clear call, values can overlap the other calls; inactive = mostly above about 0.92.

Assay: chemical genetic growth profiling, strain panel (AID 1159580);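 note: tested at 20 µM; growth read once vehicle control cultures reached saturation at 30 °C; 1 = growth at the plate median or of vehicle wells; lower values mean less growth of the strain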
Conditions: growth OD

## CC(=O)Nc1nnc(S(N)(=O)=O)s1
S. cerevisiae deletion strains, locus YKL009W, strain mrt4, active compounds read low
  normalized growth: 1.03
S. cerevisiae deletion strains, locus YKL068W, active compounds read low
  normalized growth: 1
S. cerevisiae deletion strains, locus YKL085W, strain MDH1 (second series), active compounds read low
  normalized growth: 1.01
S. cerevisiae deletion strains, locus YKL085W, strain MDH1, active compounds read low
  normalized growth: 1.01
S. cerevisiae deletion strains, locus YKL160W, strain elf1, active compounds read low
  normalized growth: 1
S. cerevisiae deletion strains, locus YKL190W, strain CNB1, active compounds read low
  normalized growth: 0.569 (active)
S. cerevisiae deletion strains, locus YKR001C, strain vps1, active compounds read low
  normalized growth: 0.884 (active)
S. cerevisiae deletion strains, locus YKR026C, strain gcn3, active compounds read low
  normalized growth: 1
S. cerevisiae deletion strains, locus YKR091W, strain srl3, active compounds read low
  normalized growth: 1.01
S. cerevisiae deletion strains, locus YLL001W, strain dnm1, active compounds read low
  normalized growth: 1.01
S. cerevisiae deletion strains, locus YLL026W, active compounds read low
  normalized growth: 1.01
S. cerevisiae deletion strains, locus YLL041C, strain sdh2, active compounds read low
  normalized growth: 1.01
S. cerevisiae deletion strains, locus YLR027C, strain aat2, active compounds read low
  normalized growth: 1.01
S. cerevisiae deletion strains, locus YLR039C, strain RIC1, active compounds read low
  normalized growth: 0.423 (active)
S. cerevisiae deletion strains, locus YLR058C, strain SHM2, active compounds read low
  normalized growth: 0.837 (active)
S. cerevisiae deletion strains, locus YLR102C, strain apc9, active compounds read low
  normalized growth: 0.99
S. cerevisiae deletion strains, locus YLR113W, strain HOG1, active compounds read low
  normalized growth: 0.982
S. cerevisiae deletion strains, locus YLR221C, strain rsa3, active compounds read low
  normalized growth: 0.986
S. cerevisiae deletion strains, locus YLR258W, strain gsy2, active compounds read low
  normalized growth: 1.01
S. cerevisiae deletion strains, locus YLR262C, strain YPT6 (second series), active compounds read low
  normalized growth: 1.04
S. cerevisiae deletion strains, locus YLR262C, strain YPT6, active compounds read low
  normalized growth: 0.321 (active)
S. cerevisiae deletion strains, locus YLR268W, strain sec22, active compounds read low
  normalized growth: 0.895
S. cerevisiae deletion strains, locus YLR320W, strain mms22, active compounds read low
  normalized growth: 0.99
S. cerevisiae deletion strains, locus YLR330W, strain CHS5, active compounds read low
  normalized growth: 0.557 (active)
S. cerevisiae deletion strains, locus YLR342W, strain FKS1 (second series), active compounds read low
  normalized growth: 0.496 (active)
S. cerevisiae deletion strains, locus YLR342W, strain FKS1, active compounds read low
  normalized growth: 1.02
S. cerevisiae deletion strains, locus YLR357W, strain rsc2, active compounds read low
  normalized growth: 1
S. cerevisiae deletion strains, locus YLR370C, strain arc18, active compounds read low
  normalized growth: 0.996
S. cerevisiae deletion strains, locus YLR371W, strain rom2, active compounds read low
  normalized growth: 0.945
S. cerevisiae deletion strains, locus YLR384C, strain iki3, active compounds read low
  normalized growth: 1
S. cerevisiae deletion strains, locus YLR418C, strain cdc73, active compounds read low
  normalized growth: 0.637 (active)
S. cerevisiae deletion strains, locus YML016C, strain PPZ1, active compounds read low
  normalized growth: 0.412 (active)
S. cerevisiae deletion strains, locus YML032C, strain rad52, active compounds read low
  normalized growth: 1.01
S. cerevisiae deletion strains, locus YML120C, strain ndi1, active compounds read low
  normalized growth: 1.02
S. cerevisiae deletion strains, locus YML124C, strain tub3, active compounds read low
  normalized growth: 1.01
S. cerevisiae deletion strains, locus YMR058W, strain fet3, active compounds read low
  normalized growth: 1.02
S. cerevisiae deletion strains, locus YMR078C, strain ctf18, active compounds read low
  normalized growth: 0.994
S. cerevisiae deletion strains, locus YMR125W, strain sto1, active compounds read low
  normalized growth: 0.989
S. cerevisiae deletion strains, locus YMR129W, active compounds read low
  normalized growth: 1.02
S. cerevisiae deletion strains, locus YMR205C, strain PFK2, active compounds read low
  normalized growth: 1.01
S. cerevisiae deletion strains, locus YMR223W, strain ubp8, active compounds read low
  normalized growth: 0.904
S. cerevisiae deletion strains, locus YMR231W, strain pep5, active compounds read low
  normalized growth: 0.993
S. cerevisiae deletion strains, locus YMR263W, strain SAP30, active compounds read low
  normalized growth: 0.809 (active)
S. cerevisiae deletion strains, locus YMR307W, strain GAS1, active compounds read low
  normalized growth: 0.439 (active)
S. cerevisiae deletion strains, locus YNL067W, strain RPL9B, active compounds read low
  normalized growth: 0.755 (active)
S. cerevisiae deletion strains, locus YNL071W, strain lat1, active compounds read low
  normalized growth: 1.01
S. cerevisiae deletion strains, locus YNL128W, strain TEP1, active compounds read low
  normalized growth: 1
S. cerevisiae deletion strains, locus YNL175C, strain NOP13, active compounds read low
  normalized growth: 1.03
S. cerevisiae deletion strains, locus YNL183C, strain NPR1, active compounds read low
  normalized growth: 0.959
S. cerevisiae deletion strains, locus YNL197C, strain WHI3, active compounds read low
  normalized growth: 1
S. cerevisiae deletion strains, locus YNL209W, strain ssb2, active compounds read low
  normalized growth: 1.01
S. cerevisiae deletion strains, locus YNL224C, strain SQS1, active compounds read low
  normalized growth: 0.996
S. cerevisiae deletion strains, locus YNL233W, strain BNI4, active compounds read low
  normalized growth: 0.792 (active)
S. cerevisiae deletion strains, locus YNL248C, strain rpa49, active compounds read low
  normalized growth: 0.971
S. cerevisiae deletion strains, locus YNL250W, strain rad50, active compounds read low
  normalized growth: 1.01
S. cerevisiae deletion strains, locus YNL271C, strain bni1, active compounds read low
  normalized growth: 1.01
S. cerevisiae deletion strains, locus YNL298W, strain CLA4, active compounds read low
  normalized growth: 1
S. cerevisiae deletion strains, locus YNL307C, strain MCK1, active compounds read low
  normalized growth: 0.846 (active)
S. cerevisiae deletion strains, locus YNL322C, strain KRE1 (second series), active compounds read low
  normalized growth: 1.01
S. cerevisiae deletion strains, locus YNL322C, strain KRE1, active compounds read low
  normalized growth: 0.592 (active)
S. cerevisiae deletion strains, locus YNR049C, strain mso1, active compounds read low
  normalized growth: 1.02
S. cerevisiae deletion strains, locus YNR052C, strain pop2, active compounds read low
  normalized growth: 0.995
S. cerevisiae deletion strains, locus YOL006C, strain TOP1, active compounds read low
  normalized growth: 0.141 (active)
S. cerevisiae deletion strains, locus YOL012C, strain htz1
  normalized growth: 0.275
S. cerevisiae deletion strains, locus YOL147C, strain pex11, active compounds read low
  normalized growth: 1.01
S. cerevisiae deletion strains, locus YOR001W, strain rrp6, active compounds read low
  normalized growth: 1.02
S. cerevisiae deletion strains, locus YOR061W, strain CKA2, active compounds read low
  normalized growth: 0.702 (active)
S. cerevisiae deletion strains, locus YOR069W, strain VPS5, active compounds read low
  normalized growth: 0.826 (active)
S. cerevisiae deletion strains, locus YOR070C, strain gyp1, active compounds read low
  normalized growth: 1
S. cerevisiae deletion strains, locus YOR080W, strain dia2, active compounds read low
  normalized growth: 1.01
S. cerevisiae deletion strains, locus YOR083W, strain WHI5 (second series), active compounds read low
  normalized growth: 1.02
S. cerevisiae deletion strains, locus YOR083W, strain WHI5, active compounds read low
  normalized growth: 0.993
S. cerevisiae deletion strains, locus YOR106W, strain vam3, active compounds read low
  normalized growth: 1.02
S. cerevisiae deletion strains, locus YOR136W, strain idh2, active compounds read low
  normalized growth: 0.979
S. cerevisiae deletion strains, locus YOR144C, strain elg1, active compounds read low
  normalized growth: 1.01
S. cerevisiae deletion strains, locus YOR184W, strain ser1, active compounds read low
  normalized growth: 0.885
S. cerevisiae deletion strains, locus YOR231W, strain MKK1, active compounds read low
  normalized growth: 0.987
S. cerevisiae deletion strains, locus YOR265W, strain rbl2, active compounds read low
  normalized growth: 1.01
S. cerevisiae deletion strains, locus YOR270C, strain vph1, active compounds read low
  normalized growth: 1
S. cerevisiae deletion strains, locus YOR290C, strain snf2, active compounds read low
  normalized growth: 1
S. cerevisiae deletion strains, locus YOR316C, strain cot1, active compounds read low
  normalized growth: 0.982
S. cerevisiae deletion strains, locus YPL051W, strain arl3, active compounds read low
  normalized growth: 1
S. cerevisiae deletion strains, locus YPL078C, strain atp4, active compounds read low
  normalized growth: 1.02
S. cerevisiae deletion strains, locus YPL106C, strain sse1, active compounds read low
  normalized growth: 0.998
S. cerevisiae deletion strains, locus YPL240C, strain hsp82, active compounds read low
  normalized growth: 1
S. cerevisiae deletion strains, locus YPL241C, strain CIN2, active compounds read low
  normalized growth: 0.645 (active)
S. cerevisiae deletion strains, locus YPL256C, strain CLN2, active compounds read low
  normalized growth: 0.992
S. cerevisiae deletion strains, locus YPR119W, strain clb2, active compounds read low
  normalized growth: 1.01
S. cerevisiae deletion strains, locus YPR141C, strain kar3, active compounds read low
  normalized growth: 1.01
S. cerevisiae deletion strains, locus YPR163C, strain tif3, active compounds read low
  normalized growth: 0.987
S. cerevisiae deletion strains, locus YPR167C, strain met16, active compounds read low
  normalized growth: 0.964
S. cerevisiae deletion strains, strain wtn01, active compounds read low
  normalized growth: 0.874 (active)
S. cerevisiae strains, strain wild type, active compounds read low
  normalized growth: 0.533 (active)
